Among all 48,000 compounds or so, about 13,000 (27%) showed an effect of 50% or more. The list shows a part of the results.
Tested on: Wolbachia pipientis
Experiment: Anti-Wolbachia Cell-Based Screen
Format: functional
Set-up: scale not given: in the data most compounds retested in dose-response had high values
Conditions: 5 µM

| Compound | Percent Effect |
| --- | --- |
| Cc1ccc(CCN2CCCC23Cc2ccccc2CNC3=O)cc1 (configuration not stated) | 109.3% |
| Nc1nc(CCC(=O)N2C[C@H](c3ccccc3)[C@@H](N)C2)cs1 | -7.394% |
| Cc1ncncc1C(=O)N1CCCN(Cc2ncc(Cl)n2C)CC1 | 13.88% |
| CN1CCO[C@@H]2CN(C(=O)Cc3cccs3)CC[C@@H]2C1.O=C(O)C(F)(F)F | 104.2% |
| F[C@@H]1CN(C2CCC2)C[C@@H]1OCc1nc2ncccc2[nH]1 | 0.839% |
| Cn1ccnc1CN1CCC2(COCCN(S(=O)(=O)C3CC3)C2)C1 (configuration not stated) | 106.3% |
| CCNC(=O)NC1CCCN(c2ccc(C)cc2)C1=O (configuration not stated) | -8.82% |
| CC(=O)N1CCC2(CCCN(C(=O)CCN3CCCCC3)C2)C1 (configuration not stated) | -26.8% |
| CC(NCCn1c(=O)oc2ccccc21)c1ccccn1 (configuration not stated) | -1.92% |
| CC(C)CCN1CCc2nc(N3CCOCC3)nc(NC(C)C)c2C1 | 0.8088% |
| O=C(O)c1cc(-c2cccs2)nc2c(Br)cnn12 | 100.3% |
| COc1cc(CCC(=O)N2CCC(c3cc4ncccc4[nH]3)CC2)on1 | 86.08% |
| COc1cccc(NC(=O)NCc2cnn(C)c2)c1 | 90.55% |
| CN(CCn1cccn1)S(=O)(=O)N1CCCC1c1ccco1 (configuration not stated) | -2.44% |
| CN(C)CCNCC1COCc2c(-c3ccnn3C)nnn2C1 (configuration not stated) | 97.42% |
| CC(C)COC(C)C(=O)NCc1ccc(F)cc1 (configuration not stated) | 52.08% |
| Cc1cccc(CN2CCc3ncnc(-c4ccsc4)c3CC2)n1.O=C(O)C(F)(F)F | 18.15% |
| O=C(C1CC1)N1CCN(c2ccc(-n3cncn3)nn2)CC1 | 7.785% |
| Cc1nc(C(C)C)sc1C(=O)N(C)Cc1nc(-c2ccccn2)no1 | -7.076% |
| CCn1c(SCC(N)=O)nnc1-c1csc2c1CCCC2 | 115.1% |
| COc1ccc2c(c1)OCC(Cc1cnccc1N)C2 (configuration not stated) | 13.35% |
| COCCN1CCC(CNC(=O)C2(c3cccc(C)c3)CC2)C1 (configuration not stated) | 112.6% |

| Compound | Percent Effect |
| --- | --- |
| CC(C)c1nc(C2CCCN(C(=O)CCCn3cncn3)C2)no1 (configuration not stated) | 2.854% |
| CCCS(=O)(=O)NC1CCc2c(ccc(=O)n2CC2CC2)C1 (configuration not stated) | -27.38% |
| CC(C)CCC(=O)NCc1ccc(N2CCCCC2)cc1 | 9.507% |
| CCN(Cc1cc(-c2ccccn2)no1)C1CCS(=O)(=O)C1 (configuration not stated) | -17.52% |
| CCOc1cc(C)ccc1NC(=O)N(C)Cc1cnn(C)c1 | 5.553% |
| COc1ccc(Cl)cc1C(=O)N1C[C@@H](NC(=O)N(C)C)[C@H](C(C)C)C1 | 96.11% |
| O=C(c1ncc(F)cc1F)N1CCC(c2ncc[nH]2)CC1 | 114.8% |
| Cc1ccc(C(F)(F)F)cc1C(=O)N[C@H]1CN(CCO)C[C@@H]1C1CC1 | 7.552% |
| CCOc1ccc(S(=O)(=O)NCc2cccnc2N(C)C)cc1 | -21.99% |
| Cn1c(CN2CCC(O)CC2)nnc1C1CCCN(C(=O)C2CNC2)C1 (configuration not stated) | 15.55% |
| Cl.O=C(C1CCC1)N1C[C@@H](c2ccsc2)[C@@H]2CN(C3CCCCC3)CC[C@@H]21 | 144.1% |
| CC[C@@H]1N(Cc2ccoc2)CCC[C@]12CCC(=O)N2CCOC.O=C(O)C(F)(F)F | 119.5% |
| CC(=O)N1CCO[C@@H]2CN(C(=O)c3ccc4ccccc4c3)CC[C@@H]2C1 | 3.224% |
| COc1ccccc1C(=O)NCC(c1cccn1C)N1CCOCC1 (configuration not stated) | 102.1% |
| O=C(NCCc1ccccc1)N1C[C@H]2C[C@H](C(=O)N3CCCC3)[C@@H](C1)O2 | -4.163% |
| Fc1ccccc1OC1CCN(CCn2cc3ccccc3n2)CC1 | 96.15% |
| CNC(=O)[C@@H]1C[C@@H](n2cc(-c3ccc(Cl)cc3)nn2)CN1 | 111.1% |
| O=C(O)C(F)(F)F.O=C(c1ccsc1)N1C[C@H]2CN(Cc3cccnc3)C(=O)[C@H]2C1 | -7.854% |
| Cc1cccc(-c2nc(C)nn2CN2CCN(S(C)(=O)=O)CC2)c1 | -9.044% |
| C[C@@H]1CN(c2cc(N3CCC(O)CC3)ncn2)C[C@@]1(O)C1CCC1 | 2.327% |
| OCC1CCCN1c1cc(N2CCc3ccccc3C2)ncn1 (configuration not stated) | -8.701% |
| Cc1noc(C)c1CN1CC2(CCN(C(=O)c3ccc[nH]3)C2)CC1=O (configuration not stated) | -7.535% |

| Compound | Percent Effect |
| --- | --- |
| CCCS(=O)(=O)N1CC[C@H]2OCC[C@@]2(c2nnc(C)o2)C1 | -9.465% |
| COCCNC(=O)c1ccc2c(=O)n3c(nc2c1)CCN(C)CC3 | 94.74% |
| Cc1cnn(C2CCCN(C(=O)CN(C)c3cnccn3)C2)c1 (configuration not stated) | 6.201% |
| COc1ccccc1N1CCC(CNS(=O)(=O)c2cccs2)C1 (configuration not stated) | -9.312% |
| COc1ncccc1C(=O)N1CC[C@H]2C[C@@H](C)O[C@@H]2C1 | 13.58% |
| CCc1noc(CS(=O)(=O)CC=C(C)C)n1 | -4.555% |
| Cc1cnc(C)c(-c2cc(O)c3c(c2)CN(c2nccs2)CCO3)n1 | -4.792% |
| CSc1nccn1-c1cccc(C(=O)NCC2CC2)c1 | -0.4347% |
| Cc1ccsc1[C@@H]1CCN(C(=O)c2ccc(-c3cc[nH]n3)cc2)C[C@H]1O | -2.8% |
| O=C(NCc1cccnc1N1CCCCC1)c1ccc2c(c1)OCO2 | 108.4% |
| O=C(O)C(F)(F)F.O=S(=O)(c1ccccc1)N1C[C@@H]2COC[C@]2(CN2CCOCC2)C1 | 14.04% |
| COc1ccc(CC(=O)N2CCCC(c3nncn3C)C2)cc1 (configuration not stated) | -3.253% |
| CCN1Cc2c(C(=O)NC(C)C(C)C)ncn2-c2ccccc2S1(=O)=O (configuration not stated) | 6.168% |
| Cc1cn2c(n1)CCC(NC(=O)Cn1cncn1)C2 (configuration not stated) | 119.2% |
| O=C(NCCSC1CCCC1)c1c(F)cccc1F | 10.15% |
| Cc1cc(CN(C)C(=O)C(c2cccnc2)N2CCOCC2)n[nH]1 (configuration not stated) | -3.091% |
| CC(C)(C)OC(=O)NC(C)(C)c1noc(CN2CCCCC2)n1 | 1.243% |
| O=C(NCC1CC1)[C@H]1C[C@H]2OCC[C@H]2N(Cc2ccsc2)C1 | -7.335% |
| CS(=O)(=O)N1CCCCC12CCCN(Cc1nccs1)C2.O=C(O)C(F)(F)F (configuration not stated) | -3.648% |
| Cc1c(Br)cccc1C(=O)NCC1CCNCC1.Cl | 5.039% |
| CCN(CC)CCN(CC(C)C)c1cc(C(F)(F)F)nc2ncnn12 | -0.1585% |
| CCc1ccc(CN2CCN(c3ccc(C(N)=O)cn3)CC2)nc1 | 17.95% |

| Compound | Percent Effect |
| --- | --- |
| CSC(C)C(=O)N1CCN(CC(C)(C)O)CC1 (configuration not stated) | -3.379% |
| CC(C)(C)c1ncc2c(n1)CN(C(=O)C(C)(C)n1cccc1)C2 | 2.811% |
| Cc1cccc(NC(=O)c2ccc(OCc3nnnn3C)cc2)n1 | 107.3% |
| COCC1CC2(CCN(Cc3cccnc3)CC2)CN1c1ncccn1.O=C(O)C(F)(F)F.O=C(O)C(F)(F)F.O=C(O)C(F)(F)F (configuration not stated) | -11.87% |
| O=C(NCc1cc(=O)n2c(n1)CN(CC1CC1)CCC2)c1ccsc1.O=C(O)C(F)(F)F | 88.56% |
| O=C(c1ccoc1)N1CCn2cnc(COCC3CC3)c2C1 | -6.66% |
| Cc1csc(N2CCCN(C(=O)c3cnns3)CC2)n1 | 3.916% |
| CCC1CN(Cc2c(O)ccc3oc4c(c23)CCCC4)CCO1 (configuration not stated) | -8.053% |
| CC(=O)NCC1CN(c2ccc3c(Cl)ccnc3c2F)CCO1 (configuration not stated) | -19.58% |
| CC(=O)N1CCC(C(=O)NCCc2c[nH]c3cc(C)ccc23)CC1 | 104% |
| CCOc1cccc(NC(=O)c2cscn2)n1 | -16.65% |
| Cc1ccc(C(=O)N2CCC3(CCC(=O)N(CC(N)=O)C3)CC2)c(O)c1 | -8.417% |
| CCOC(C)c1noc(CN2CCCNCC2)n1 (configuration not stated) | 2.297% |
| CNC(=O)C(C)(C)NC(=O)c1cc(COc2ccccc2OC)[nH]n1 | 6.418% |
| c1ccc2oc(N3CCCC4(CCOC4)C3)nc2c1 (configuration not stated) | -10.39% |
| CN(CCCN1CCOCC1)[C@@H]1c2ccccc2C2(CCNCC2)[C@H]1O | 1.971% |
| O=C(NCCN1CCCCC1)c1cccc(Cl)c1Cl | -2.651% |
| CCOC1CCCN(C(=O)NCCc2ccn(-c3ccccc3)n2)C1 (configuration not stated) | 9.361% |
| CCc1ccsc1C(=O)NC(C#N)CC(C)C (configuration not stated) | 102.3% |
| Cn1ccnc1CN1CCC2(CC1)CCN(c1cncnc1)C2=O.O=C(O)C(F)(F)F | -20.08% |
| CN(CCOc1ccccc1F)S(=O)(=O)CC1CCOCC1 | 2.029% |
| CN(CCO)Cc1nnc(C2CCN(C(=O)c3ccccn3)CC2)n1C | -1.336% |

| Compound | Percent Effect |
| --- | --- |
| Cc1cccc(OCCNC(=O)C(C)S(=O)(=O)c2ccccn2)c1 (configuration not stated) | 5.338% |
| Cn1cccc(NC(=O)NCCOCc2ccccc2)c1=O | -14.44% |
| Cc1cc(C(=O)NCCN2CCCCC2)nn1C(C)(C)C | 88.73% |
| Cc1c(C2CCOC(C)(C)C2)nc(N)c(C#N)c1-c1ccc(O)cc1 (configuration not stated) | 105.2% |
| CCNc1ncc(C(=O)N2Cc3nc(C)[nH]c(=O)c3C2)cn1 | 110.8% |
| CC(C)N1CCC(c2cnc(-c3cncnc3)cn2)CC1 | 77.04% |
| CN(CC(=O)NC(C)(C)C)C(=O)c1cccn1CCc1ccccc1 | 4.312% |
| Cc1[nH]ccc1C(=O)N1CCOCC12CCCC2 | 102.2% |
| CC(C)(C)N1CC(C(=O)N2CCN(CCn3cncn3)CC2)CC1=O (configuration not stated) | -32.16% |
| CCCc1cc(NCCn2cccn2)n2nccc2n1 | -0.5952% |
| CC(C)(CNc1cn[nH]c(=O)c1Cl)c1ccc2c(c1)OCO2 | 11.94% |
| Cc1cccc(C(=O)N2CCn3cnc(COCC4CC4)c3C2)c1 | -5.443% |
| CC(C)Cc1ncc2c(n1)CN(c1nccc(N(C)C)n1)C2 | -11.83% |
| O=C(Nc1ccccc1)N1CCn2c(nnc2C2CCNCC2)C1 | 105.9% |
| Cc1csc(CNC(=O)NCCc2ccc3c(c2)OCCO3)n1 | -0.3298% |
| CO[C@@H]1CCC[C@@H](NC(=O)C(C)(C)c2cccc(F)c2)[C@H]1O | 116.6% |
| CCn1ccc(C(=O)N(C)Cc2cnn(-c3cccc(OC)c3)c2)n1 | -12.09% |
| Cn1cc(S(=O)(=O)NC(=O)C2(c3ccccc3)CCC2)cn1 | -6.386% |
| Cc1noc(-c2ccnc(N3CCCN(C4CCOCC4)CC3)c2)n1 | -8.48% |
